This passage reports growth results from PubChem BioAssay (NCI).

Each structure is given as a SMILES string. The panel holds about 83,000 compounds, 20% with a hit somewhere; the sample as a whole holds those more often.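 Each cell line was grown in a 96-well plate and treated with one concentration of compound for 48 hours. Values below 10 were considered active.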 Calls of active or inactive are those of the source.

The test system of this assay is MDA-MB-468 breast. The experiment in a line: NCI-60 one-dose screen, 48 h (100 = growth as untreated, 0 = no growth, -100 = all killed). To be noted: 10 µM unless noted.
Turning to `CCCC(=O)Oc1ccc(CC)cc1`, the growth was 117% (inactive).
With `O=C(Cn1c2ccccc2c2ccncc21)N/N=C/c1c[nH]c2ccccc12` the figure was 43.4% (inactive).
Then `CN(CSc1ccc(Cl)cc1)c1ccc(CSc2ccc(Cl)cc2)cc1`, with 17.2% (inactive); and `Cc1ccc(-c2nc(SCC(=O)c3ccc(C#N)cc3)[nH]c(=O)c2C#N)cc1`, with 120% (inactive); and `Nc1nc(=O)n([C@H]2C[C@H](O)[C@@H](CO)O2)cc1C=O`, with 107% (inactive).
Then `O=C(Cc1csc2nc(-c3ccc(Cl)cc3)cn12)N/N=C/c1ccccc1O`, with 56.7% (inactive); and `CNC(=O)c1cc(Oc2ccc3c(c2)sc2nc(-c4ccc(OC)cc4)cn23)ccn1`, with 16.8% (inactive); and `C#Cc1ccc(C(=O)NCc2ccc(/C=C/C(=O)c3nccn3C)cc2)cc1`, with 18% (inactive).
On to `CC1=CC(=O)C=CC1(C)C(Cl)(Cl)Cl` (stereo unspecified), for which the growth was 98.4% (inactive).
With `O=C1c2ccccc2C(=O)c2c1oc1oc3c(c(=O)c21)c(=O)n(-c1ccccc1)c1ccccc31` the figure was -27.3% (active); with `c1cc(OCCN2CCCCC2)cc(-c2n[nH]c3ccc(-c4ncn[nH]4)cc23)c1`, 93% (inactive).
